# Source: PubChem BioAssay (several laboratories)
# Autophagy mod = alters autophagy in cells; MEF GFP-LC3 puncta imaging; test concentration mostly 10 µM; calls only at 10 µM (by protocol); 0.98% of 190,000 active;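 active = percentage of spot-positive cells more than 3 SD above its plate mean, without a fluorescence outlier flag or 80% toxicity; inconclusive = no clear call, values can overlap the other calls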
# PTEN del growth = growth suppressors of cells with PTEN tumor suppressor deletion | 1.2% of 140,000 active | AID 827 | viability, % at 10 µM | HCT116 PTEN-null viability, CellTiter-Glo, 60 h; stronger effect = lower value;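 active = viability at or below a set limit, 4 SD under the median of all tested compounds, cut at about 3.7% in these data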;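 also: PTEN knockout HCT116 line with beta catenin targeted HCT116 as companion control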
# HCT116 bCat-KO = beta-catenin-lacking colon tumor cell growth suppression. HCT116 beta-catenin knockout viability, CellTiter-Glo, 60 h; stronger effect = lower value. viability, % at 10 µM. 1.5% of 140,000 active. AID 818;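 active = viability at or under a set limit, the compound median less 4 SD, cut at about 6% in these data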
# L major viab = Leishmania major promastigote growth inhibition; Leishmania major promastigotes, resazurin fluorescence viability; inhibition, % at 10 µM; 9% of 200,000 active; in the data active = inhibition above about 50%;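 also: promastigotes grown with compound for 44 hours at 28 °C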
# Insulin prom inh = TRM-6 insulin promoter activity inhibition | TRM-6 cells (human fetal islet line), insulin promoter-eGFP reporter, imaging; reporter expression induced with tamoxifen | inhibition, % at 2 µM | 0.9% of 130,000 active | AID 1273;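 active = inhibition above the mean plus 3 SD, with well images judged a real hit on visual review, cut at about 60% in these data, passing the limit was not always enough; inconclusive = inhibition over the cutoff but images rejected on review; inactive = inhibition not above the cutoff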
# Insulin prom up = MIN6 insulin promoter up-regulation; MIN6 insulin promoter-GFP reporter, high-content imaging; stronger effect = higher value; z-score at 5 µM; 0.3% of 190,000 active;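 active = z-score above 3 at 5 µM with at least 500 cells counted in the well; inconclusive = wells under 500 cells, flagged as cytotoxic or low count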
# Numbers stand for hits; i = inactive; ? = inconclusive; nt = no result shown; + = active, no number. This is a sample that favours compounds with a hit; in the whole collection about 9.6% have one here.
SMILES,Autophagy mod,PTEN del growth,HCT116 bCat-KO,L major viab,Insulin prom inh,Insulin prom up
O=C(N/N=C/c1ccccn1)c1ccc(Br)cc1,i,3.6,3.6,96.7,nt,i
CN1CCN(c2ccccc2NC(=O)c2ccc(N3CCCC3)c([N+](=O)[O-])c2)CC1,i,nt,nt,65,nt,i
O=c1c2ccccc2nnn1CSc1nnc(Nc2ccccc2)s1,i,i,i,i,i,i
CCSc1nc(-c2ccccc2)nc(C(Cl)Cl)n1,i,2.0,4.2,i,i,i
COc1ccc(OC)c(S(=O)(=O)N2c3ccccc3CC2C)c1 (configuration not stated),i,i,i,100,i,nt
COc1ccc(C(CC(=O)c2ccc(O)cc2)S(=O)(=O)c2ccc(C)cc2)cc1 (configuration not stated),i,i,6.0,91,i,i
COc1ccccc1NC(=S)NC(=O)c1ccc(Cn2cc(Br)cn2)cc1,i,i,i,i,i,i
CCNC(=S)N1N=C2c3ccccc3CCC2C1c1ccc(F)cc1 (configuration not stated),nt,nt,nt,nt,nt,i
COc1cccc(C(=O)N2CCOCC2)c1,i,nt,nt,i,65.0,i
Cc1cc(Br)ccc1OCCN1CC(C)OC(C)C1 (configuration not stated),i,nt,nt,i,nt,i
COc1ccc(S(=O)(=O)CCC(=O)NCCc2ccc(Cl)cc2)cc1,i,i,i,i,nt,i
CCN1CCN(CCCOc2ccc(Cl)cc2Br)CC1,i,nt,nt,96,nt,i
Cc1cc([N+](=O)[O-])nn1CC(=O)Nc1nccs1,i,i,i,i,i,i
Cc1c(C(=O)N2CCCC2)sc(NC(=O)c2ccco2)c1C#N,i,i,i,i,i,nt
Cc1ccccc1CSCC(=O)c1c(N)n(CC(C)C)c(=O)n(C)c1=O,i,i,i,i,i,i
Cc1cc(C)nc(SC2=CS(=O)(=O)c3ccccc32)n1,i,1.8,2.0,i,i,nt
COc1ccc(/C=C/C(=O)NC(C)(C)C)cc1S(=O)(=O)N1CCOCC1,i,i,i,i,nt,i
CCN(CC)c1ccc(NC(=O)c2ccccc2)cc1S(=O)(=O)Nc1ccccc1OC,i,i,i,100,i,i
COc1ccc(N2C(=O)CC(C3CCCO3)C2=O)cc1 (configuration not stated),i,nt,nt,i,i,nt
N#CC1=C(N)Oc2n[nH]c(-c3ccccn3)c2C1c1c(F)cccc1Cl (configuration not stated),i,i,i,i,i,i
Cc1ccc(S(=O)(=O)NCc2ccc(/C=C(/C#N)C(=O)NCc3ccccc3)o2)cc1,i,i,i,70.4,i,i
CC1CC(C)CN(CCCCOc2ccc([N+](=O)[O-])cc2)C1 (configuration not stated),i,i,i,95,i,nt
O=C(O)c1nn(CC(=O)N2CCN(S(=O)(=O)c3ccc(Cl)cc3)CC2)c(=O)c2ccccc12,nt,nt,nt,nt,nt,i
O=C(O)Cc1c(O)ccc2ccccc12,i,i,i,i,i,i
CC(NC(=O)c1ccccc1)c1nnc(SCc2nc3ccccc3c(=O)[nH]2)n1C (configuration not stated),i,nt,nt,i,i,i
SMILES,Autophagy mod,PTEN del growth,HCT116 bCat-KO,L major viab,Insulin prom inh,Insulin prom up
CCC/C=N/NC(=O)c1cc(-c2ccccc2)nc2ccccc12,i,i,i,i,i,i
COc1ccc(N2C(=O)[C@@H]3[C@H](C2=O)[C@H]2c4ccccc4C=CN2[C@@H]3C(C)=O)cc1,i,i,i,i,i,i
CCn1c(=O)cc(OCC(=O)NCCCN2CC(C)CC(C)C2)c2ccccc21 (configuration not stated),i,i,i,i,i,i
CC1(C)CC(=O)C2=C(C1)OC(N)=C(C#N)C2c1ccoc1 (configuration not stated),i,nt,nt,i,nt,i
c1ccc(-c2c[n+]3c(n2-c2ccccc2)SCC3)cc1,nt,nt,nt,nt,nt,i
Cc1ccccc1-n1c(C)nnc1SCC(=O)N1CCc2ccccc2C1,i,i,i,50.4,i,i
O=C(NCC(c1cccnc1)N1CCOCC1)NC1CCCCC1 (configuration not stated),i,nt,nt,i,i,?
CCN(CC)c1ccc(/C=C(/C#N)c2nc3ccccc3[nH]2)c(OC(C)C)c1,+,i,i,98,i,nt
COc1cccc(NC(=S)NCCC(c2ccccc2)c2ccccc2)c1,i,i,i,100,nt,i
Cc1nc(NCCCn2ccnc2)c2ccccc2n1,i,i,i,i,i,i
COc1ccc(Br)cc1/C=C/C(=O)Nc1c(C)cccc1C,i,i,i,61.8,nt,i
COc1ccc(-c2cc(C(F)(F)F)n3nc(C(=O)NCc4ccco4)cc3n2)cc1,+,i,i,i,nt,i
CCOC(=O)c1ccc(NC(=O)CC2C(=O)N(c3ccc(F)cc3)C(=O)N2CCCOC)cc1 (configuration not stated),i,i,i,i,i,i
O=C(O)c1cccc(S(=O)(=O)N2CCCC2)c1,i,i,i,i,i,i
CCOC(=O)C1CCN(Cc2ccc(OC)cc2OC)CC1,i,i,i,i,nt,i
CCOC(=O)C1(CCc2ccccc2)CCN(C(=O)C2=C(C)OCCO2)CC1,i,nt,nt,i,nt,i
COC(=O)C1C(=O)C=C(Nc2ccc(F)cc2F)CC1c1ccc(OC)cc1 (configuration not stated),i,i,i,i,i,nt
N#C/C(=C\c1cccc([N+](=O)[O-])c1)c1nnc2n1CCCCC2,i,i,i,61,i,i
CCOC(=O)C1CCN(Cc2ccccc2C)CC1,i,i,i,89,i,nt
COc1cc(-c2nnc(NC(=O)c3ccc(S(=O)(=O)N4CCOCC4)cc3)o2)cc(OC)c1OC,i,nt,nt,i,i,i
O=C(C1CCN(CCCc2ccccc2)CC1)N(CCc1ccccc1)Cc1ccccc1,i,i,i,91.0,i,i
Cc1cc(Br)ccc1SCC(=O)OCC(=O)N1CCN(C(=O)c2ccco2)CC1,i,i,i,i,nt,i
CN1CCN(C2=CC3=CC(=C(C#N)C#N)CCC3CC2)CC1 (configuration not stated),+,nt,nt,i,i,nt
Cc1ccc(NC(=O)N(C2CCCCC2)C(C)c2cccnc2)cc1C (configuration not stated),i,i,i,83,nt,i
COc1ccc(C(=O)N2CCCN(C)CC2)cc1S(=O)(=O)N1CCCc2ccccc21,i,i,i,55,i,i
COCCn1c(=S)[nH]c2cc(C(=O)N3CCC(C(N)=O)(N4CCCCC4)CC3)ccc2c1=O,i,i,i,i,i,i
Fc1ccc(N/N=C2/CC(c3ccccc3)Oc3ccccc32)c(F)c1 (configuration not stated),i,i,i,71.5,i,i
CCN1CCCC1Cn1cnc2c([nH]c3ccc(C)cc32)c1=O (configuration not stated),i,i,i,52,nt,nt
COCCN(C(=O)c1ccco1)C(C(=O)NC1CCCC1)c1cccs1 (configuration not stated),i,i,i,i,i,i
CC1CCN(C(C)C(=O)Nc2ccccc2-c2ccccc2)CC1 (configuration not stated),i,i,i,51,i,i
